MCF10A rereplic: A quantitative high throughput screen for small molecules that induce DNA re-replication in MCF 10a normal breast cells. MCF 10A DNA re-replication, Hoechst nuclear intensity, 48 h. Potency, µM (series often up to 46.1 µM), for inactives: at the top dose activity, positive = re-replication, most hits filed as activators. 350,000 tested, 2.9% active. AID 624296, 2012; further: potency means the concentration at half of the fitted maximal effect; % of control where 0% means no effect; nearly all actives have a fitted effect of over 50% in size
VP16 counter: VP16 counterscreen qHTS for inhibitors of ROR gamma transcriptional activity. Drosophila S2 Gal4-VP16 UAS-luciferase, luminescence, 20 h. Potency, µM (highest dose often 53.6 µM), for inactives: top-dose activity, negative = inhibition, most hits filed as inhibitors. 310,000 tested, 3.5% active;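 further: Gal4-VP16 expression switched on by copper sulfate through the metallothionein promoter; potency means the concentration at half of the fitted maximal effect; on the % scale 0 is the no-effect control and ±100 the full control effect; nearly all actives have a fitted effect of over 50% in size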
SW480 rerep: A quantitative high throughput screen for small molecules that induce DNA re-replication in SW480 colon adenocarcinoma cells. SW480 DNA re-replication, Hoechst DNA content imaging, 48 h. 340,000 tested, 1.8% active. Potency, µM (top dose mostly 46.1 µM), for inactives: at the highest dose re-replication activation, actives largely listed as activators; further: potency means the concentration at half of the fitted maximal effect; % of control where 0% means no effect; nearly all actives have a fitted effect of over 55% in size
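Readout is total intensity of Hoechst-stained nuclei, excited at 405 nm and collected at 500-530 nm. Compound treatment lasted 48 hr at 37 C in 5% CO2 before staining.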
IL-1B inflam inh: qHTS for Inhibitors of Inflammasome Signaling: IL-1-beta AlphaLISA Primary Screen. THP-1 LPS/ATP IL-1B secretion, AlphaLISA, 16 h; stronger effect = lower value. activity change, % at 57.5 µM. 360,000 tested, 4.7% active; in the data active means activity change below about -50%; inconclusive means mostly about -30% to -49%; further: on the % scale 0 is the no-effect control and ±100 the full control effect
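THP-1 cells pretreated 1 hr with compounds (up to 57.5 uM final), then stimulated with LPS (250 ng/mL final) plus ATP (1.25 mM final); secreted IL-1B measured by AlphaLISA after 16 hr, decreased signal indicating inhibition.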
RORgamma inh: qHTS for inhibitors of ROR gamma transcriptional activity | Nuclear receptor ROR-gamma (Mus musculus), P51450 | Drosophila S2 Gal4-RORgamma UAS-luciferase reporter, 20 h | Potency, µM (top dose mostly 53.6 µM), inactives show at the top dose activity change, negative = inhibition, actives largely listed as inhibitors | 310,000 tested, 5.4% active | AID 2551, 2010; further: potency means the concentration at half of the fitted maximal effect; on the % scale 0 is the no-effect control and ±100 the full control effect; nearly all actives have a fitted effect of over 60% in size
Target sequence (P51450 whole entry, looked up, the tested form may be a part): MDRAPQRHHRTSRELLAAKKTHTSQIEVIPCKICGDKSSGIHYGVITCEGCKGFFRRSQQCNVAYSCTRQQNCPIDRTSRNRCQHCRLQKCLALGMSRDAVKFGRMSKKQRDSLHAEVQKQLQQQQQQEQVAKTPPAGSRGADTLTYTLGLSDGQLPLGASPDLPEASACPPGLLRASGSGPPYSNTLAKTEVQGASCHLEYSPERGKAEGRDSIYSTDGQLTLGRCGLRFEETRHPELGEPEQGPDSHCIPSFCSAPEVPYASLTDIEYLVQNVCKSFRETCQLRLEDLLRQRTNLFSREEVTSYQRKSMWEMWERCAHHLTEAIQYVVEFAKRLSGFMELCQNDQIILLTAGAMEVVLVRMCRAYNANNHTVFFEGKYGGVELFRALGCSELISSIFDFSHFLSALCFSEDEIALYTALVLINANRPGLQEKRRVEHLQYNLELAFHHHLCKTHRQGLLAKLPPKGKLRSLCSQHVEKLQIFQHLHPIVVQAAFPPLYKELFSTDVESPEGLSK
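Stably transfected Drosophila Schneider cells are the test system, with ROR gamma fused to Gal4 and luciferase under UAS control; luminescence is read after 20 hr of 700 uM copper sulfate induction at ambient temperature.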
* hit, by the source's call; [ ] = dose if it differs, or a comment. Compounds with a hit are over-represented: about 11% of the library has one in this group of screens. Unless noted, the call rests on the fitted dose curve; in most records, active means well fitted curve in the direction sought with a large enough effect; inconclusive means small, poorly fitted or top-dose-only effect, or another doubt; inactive means no such curve, though single readings can be large; an effect the other way counts as inactive or inconclusive.

Results for COc1cc(C(=O)NCC(c2ccco2)N2CCc3ccccc3C2)cc(OC)c1OC (centres undefined) ?
MCF10A rereplic: 3%; SW480 rerep: -3%; IL-1B inflam inh: -2

Results for Cc1cccc(-n2c(C)cc(C=C3C(=O)c4ccccc4C3=O)c2C)c1 ?
MCF10A rereplic: inconclusive; VP16 counter: 3%; SW480 rerep: 24%; IL-1B inflam inh: -58*; RORgamma inh: -19%

How did CCOc1ccc(C(C(=O)NCC2CCCO2)N(C(=O)c2snc(C(N)=O)c2N)c2ccc(F)cc2)cc1 (centres undefined) do in these assays?
MCF10A rereplic: inconclusive; VP16 counter: 0%; SW480 rerep: 18%; IL-1B inflam inh: inconclusive; RORgamma inh: 29%

Results for O=C(NCCC[N+]1=CC=N[C@H]1c1ccccc1)N1CCCc2nc(-c3ccc(Br)cc3)ccc21 ?
VP16 counter: -8%[10 µM]; RORgamma inh: 2%[10 µM]

What do the screens show for `Cc1nn(Cc2ccc(Cl)cc2)c(C)c1NC(=O)c1ccc([N+](=O)[O-])cc1`?
MCF10A rereplic: -2%; VP16 counter: 0%; SW480 rerep: 2%; IL-1B inflam inh: -74*; RORgamma inh: inconclusive

What do the screens show for `Cc1ccc(S(=O)(=O)c2nc(S(C)(=O)=O)sc2NCC2CCCO2)cc1` (centres undefined)?
MCF10A rereplic: 12%; VP16 counter: -4%; SW480 rerep: 5%; IL-1B inflam inh: -18; RORgamma inh: 3%

Results for Cc1ccc(NC(=O)c2cc(-c3cccs3)nc3ccccc23)nc1 ?
MCF10A rereplic: 22%; VP16 counter: 21%; SW480 rerep: 20%; IL-1B inflam inh: inconclusive; RORgamma inh: -23%

What do the screens show for `O=c1c2ccccc2[nH]c(=S)n1CCN1CCN(Cc2ccccc2)CC1`?
MCF10A rereplic: 2%; VP16 counter: inconclusive; SW480 rerep: -1%; IL-1B inflam inh: -6; RORgamma inh: 35µM*

Results for O=C(NNC1=Nc2cccc3cccc1c23)c1ccccc1Br ?
MCF10A rereplic: inconclusive; VP16 counter: 1.1µM*; SW480 rerep: 81%; IL-1B inflam inh: inconclusive; RORgamma inh: 0.71µM*

How did Cc1ccc(S(=O)(=O)N2CCCCC2)cc1C(=O)OC1CCCCC1=O (centres undefined) do in these assays?
MCF10A rereplic: 5%; SW480 rerep: 0%; IL-1B inflam inh: 4

How did O=C(/C=C/c1ccccc1[N+](=O)[O-])N1CCc2ccccc2C1 do in these assays?
MCF10A rereplic: -2%; VP16 counter: 23%; SW480 rerep: -8%; IL-1B inflam inh: -53*; RORgamma inh: inconclusive

Results for COc1ccc(CN2C(=O)CSCC2(C)C(=O)Nc2ccc3c(c2)OCCO3)cc1 (centres undefined) ?
IL-1B inflam inh: -4

What do the screens show for `CC1(Cc2ccccc2Cl)C(=O)Nc2c(Cl)cccc21` (centres undefined)?
IL-1B inflam inh: -25

Results for ClC(Cl)(c1nnnn1-c1ccccc1)c1nnnn1-c1ccccc1 ?
MCF10A rereplic: inconclusive; VP16 counter: 5µM*; SW480 rerep: 13µM*; IL-1B inflam inh: -120*; RORgamma inh: 10µM*

What do the screens show for `CCCn1c(N)c(C(=O)CSc2nnc(C3CC3)n2C2CC2)c(=O)[nH]c1=O`?
MCF10A rereplic: 1%; SW480 rerep: 0%; IL-1B inflam inh: -1

How did O=[N+]([O-])c1cc(-c2csc(NCCc3nc4cc(Cl)c(Cl)cc4n3CCCO)n2)ccc1Cl do in these assays?
MCF10A rereplic: inconclusive; SW480 rerep: 4%; IL-1B inflam inh: inconclusive

What do the screens show for `N#Cc1ccc2sn(-c3ccccc3)c(=O)c2c1`?
IL-1B inflam inh: 19

How did COc1cc(OC)cc(-c2nnc(NC(=O)CCS(=O)(=O)c3ccc(F)cc3)o2)c1 do in these assays?
MCF10A rereplic: inconclusive; SW480 rerep: inconclusive; IL-1B inflam inh: -66*

Results for CC(=O)N1CCc2cc(Br)cc(S(=O)(=O)N3CCC(C(=O)O)CC3)c21 ?
MCF10A rereplic: inconclusive; VP16 counter: -5%; SW480 rerep: 9%; IL-1B inflam inh: -10; RORgamma inh: -4%

How did CCN(CC(=O)Nc1cccc(Br)c1)Cc1nc2ccccc2c(=O)[nH]1 do in these assays?
MCF10A rereplic: -4%; VP16 counter: 7.1µM*; SW480 rerep: -3%; IL-1B inflam inh: 9; RORgamma inh: 4µM*

Results for C=C1C(=O)[C@]23C[C@H]1CCC2[C@@]1(C)C(C[C@@H]3O)[C@](C)(C(=O)OC)CC[C@@H]1O (some centres undefined) ?
IL-1B inflam inh: -111*

How did COc1c(O)cc(O)c2c(=O)cc(-c3ccccc3)oc12 do in these assays?
MCF10A rereplic: 16µM*; SW480 rerep: -4%; IL-1B inflam inh: inconclusive

Results for O=C(N/N=C/c1ccccn1)c1ccc(Cl)c(Cl)c1 ?
VP16 counter: 0.63µM*; RORgamma inh: inconclusive

Results for COc1ccc(/C=N/NC(N)=S)cc1OC(=O)c1ccccc1 ?
MCF10A rereplic: 9%; VP16 counter: inconclusive; SW480 rerep: inconclusive; IL-1B inflam inh: 13; RORgamma inh: 13µM*

What do the screens show for `Cc1cccc(C)c1-n1nnnc1C1(C)CCC(=O)N1CC(F)(F)F` (centres undefined)?
IL-1B inflam inh: 25

What do the screens show for `COc1ccc(C(=O)CC(Nc2ccc([N+](=O)[O-])cc2)c2ccc(OC)cc2)cc1` (centres undefined)?
MCF10A rereplic: inconclusive; VP16 counter: 3%[0.365 µM]; SW480 rerep: -2%; IL-1B inflam inh: -7; RORgamma inh: -3%

How did CC(=O)c1ccc(NC(=O)CSc2nnc3ccc(-c4ccccn4)nn23)cc1 do in these assays?
MCF10A rereplic: 16%; SW480 rerep: 18%; IL-1B inflam inh: 6

Results for CCN1CCN(Cc2ccc(NC(=O)c3ccc(C)c(NC(=O)c4nccn4C)c3)cc2C(F)(F)F)CC1 ?
MCF10A rereplic: -7%; VP16 counter: inconclusive; SW480 rerep: -1%[9.22 µM]; IL-1B inflam inh: -58*; RORgamma inh: inconclusive

How did O=C1CCCN1CCCNS(=O)(=O)c1ccc(F)c(F)c1 do in these assays?
MCF10A rereplic: -2%; VP16 counter: -8%; SW480 rerep: -11%; IL-1B inflam inh: 6; RORgamma inh: 2%
